An excerpt weighted towards active compounds, which were near 11% of everything screened.
Pf growth 48h: inhibits P. falciparum growth in the first generation, 48 h; 310,000 compounds, 5.9% hits; Potency, µM (doses to about 28.7 µM), for inactives: at the highest dose activity change, negative = inhibition, most hits filed as inhibitors; AID 504832; P. falciparum luciferase growth in erythrocytes, 48 h; further: on the % scale 0 is the no-effect control and ±100 the full control effect
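Luminescence readout; reporter = integrated firefly luciferase in P. falciparum. RBC culture at 2% hematocrit, 0.1% parasitemia final, 37 C/5% CO2; decreased signal taken as growth inhibition.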
Sm TGR block: blocks Schistosoma mansoni thioredoxin glutathione reductase | Q962Y6 | purified TGR, DTNB reduction, TNB absorbance 405 nm | Potency, µM (doses to about 114 µM), for the others: at the highest dose activity change, negative = inhibition, usual class: inhibitors | 360,000 compounds, 3% hits | AID 485364; further: on the % scale 0 is the no-effect control and ±100 the full control effect; nearly all actives have a fitted effect of over 60% in size
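First, TGR (20 nM dispensed) and NADPH were mixed with compound. Second, a 15 min room-temperature incubation followed. Third, further NADPH and then DTNB were added to start the reaction. Finally, TNB absorbance was monitored kinetically.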
NS1 function inh: influenza NS1 inhibition; Potency, µM (top dose mostly 46.1 µM), without a hit: top-dose activity, positive = more growth; 270,000 compounds, 0.4% hits; AID 2326; calls by dose curve; further: actives are rising curves; nearly all actives have a fitted effect of over 50% in size
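Recovery from NS1-induced slow growth read by OD600 in budding yeast switched to galactose assay medium (pH 6.0, -URA) at 1:100 dilution. Compound 23 nl per well; the matching strain lacking NS1 serves as control.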
AMA1 RON2 block: disrupts binding of P. falciparum AMA1 to RON2; 360,000 compounds, 0.2% hits; AlphaScreen AMA1-biotinylated RON2 peptide binding; Potency, µM (series often up to 58.2 µM), inactives show top-dose activity change, negative = inhibition, usual class: inhibitors;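 further: 0% = vehicle wells and -100% = peptide control; nearly all actives have a fitted effect of over 45% in size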
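AMA1 (3D7) with his tag at 25 nM final met compounds first, then biotinylated RON2 peptide at 25 nM; detection used donor plus acceptor beads, 10 µg/mL apiece, read by AlphaScreen after 30 min at room temperature.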
Pf growth 96h: P. falciparum growth inhibition at 96 hour, primary screen for plastid delayed-death inhibitors; P. falciparum luciferase reporter growth, 96 h; Potency, µM (highest dose often 28.7 µM), for inactives: at the top dose activity change, negative = inhibition, usual class: inhibitors; 320,000 compounds, 6.9% hits; AID 504834; further: on the % scale 0 is the no-effect control and ±100 the full control effect
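Luminescence readout: decreased luciferase signal marks inhibited growth of reporter-expressing P. falciparum in infected red cells (2% hematocrit, 0.05% parasitemia final), exposed to compound two generations (96 h, 37 C, 5% CO2).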
An asterisk follows results filed as active. Unless noted, the call rests on the fitted dose curve; in most records, active means well fitted curve in the direction sought with a large enough effect; inconclusive means small, poorly fitted or top-dose-only effect, or another doubt; inactive means no such curve, though single readings can be large; an effect the other way counts as inactive or inconclusive. Potency means the concentration at half of the fitted maximal effect.

`O=C1c2oc3ccc(F)cc3c(=O)c2C(c2cccc([N+](=O)[O-])c2)N1CCCN1CCOCC1` (stereo not given) gave Sm TGR block 0%.
Screening Cc1ccc(C)c(NC(=O)/C(C#N)=C/c2cn(CC(=O)NCc3ccco3)c3ccccc23)c1 returned Pf growth 48h 17%, Sm TGR block -4%, NS1 function inh 6%, AMA1 RON2 block 5% and Pf growth 96h 15µM*.
Cc1ccc(-c2cc(C(=O)N3CCN(c4ncccn4)CC3)c3cc(Br)ccc3n2)o1 was read as Pf growth 48h inconclusive, Sm TGR block 7.1µM*, NS1 function inh 10%, AMA1 RON2 block -10% and Pf growth 96h 223%.
CC(C)C(C)NC(=O)Cn1cnc2c(oc3ccccc32)c1=O (stereo not given) was read as Pf growth 48h 25%, Sm TGR block 3%, NS1 function inh -14%, AMA1 RON2 block 14% and Pf growth 96h 40%.
Screening CN(C)CCCNC(=O)c1ccc(-c2nc(-c3ccc(Cl)cc3)cs2)cc1 returned Pf growth 48h 2.6µM*, Sm TGR block 19%, NS1 function inh -130%, AMA1 RON2 block 7% and Pf growth 96h 1.5µM*.
Screening Cc1cc(O)c(-c2cc(C(=O)Nc3cccnc3)[nH]n2)cc1C returned Pf growth 48h 2.6µM*, Sm TGR block 5%, NS1 function inh -2%, AMA1 RON2 block 87% and Pf growth 96h 2.1µM*.
For O=C1CCN(Cc2cccnc2)CCN1[C@H](CO)Cc1ccccc1 the results were Pf growth 48h -2%, Sm TGR block -22%, NS1 function inh -3%, AMA1 RON2 block -4% and Pf growth 96h 3%.
Cc1nc(C)c(-c2ccc(SCc3cccc(F)c3)nn2)s1 was read as Pf growth 48h -2%, Sm TGR block -15%, NS1 function inh -13%, AMA1 RON2 block -4% and Pf growth 96h 63%.
Cc1noc(C)c1C(=O)OCC(=O)c1c[nH]c2ccccc12 was read as Pf growth 48h 9.3µM*, Sm TGR block -1%, NS1 function inh -15%, AMA1 RON2 block 1% and Pf growth 96h inconclusive.
`Cc1ccc(NC(=O)/C(C#N)=C/c2cn(CC(=O)NCc3ccco3)c3ccccc23)cc1C` gave Pf growth 48h 30%, Sm TGR block -6%, NS1 function inh 5%, AMA1 RON2 block 20% and Pf growth 96h 28%.
Screening COc1ccc(C2C(=O)N(C3CCC(C)CC3)CC(=O)N2CCc2ccccc2)cc1OC (stereo not given) returned Sm TGR block 6%.
`COc1ccc(COC(=O)C2CCN(S(=O)(=O)c3ccc(C)cc3)CC2)cc1` gave Pf growth 48h -16%, Sm TGR block 4%, AMA1 RON2 block 7% and Pf growth 96h 0%.
O=C(CN(Cc1ccc(F)cc1)S(=O)(=O)c1ccccc1)N1CCCCC1 was read as Pf growth 48h inconclusive, Sm TGR block 0%, NS1 function inh -10%, AMA1 RON2 block 5% and Pf growth 96h 4.1µM*.
For CCCCN(C)CCNC(=S)Nc1ccc2nc(N3CCN(CC)CC3)cc(C)c2c1 the results were Pf growth 48h 2.3µM*, Sm TGR block 4%, NS1 function inh -1%, AMA1 RON2 block 2% and Pf growth 96h inconclusive.
For O=C(O)c1cccc(N2C(=O)c3cc([N+](=O)[O-])cc4cc([N+](=O)[O-])cc(c34)C2=O)c1 the results were Pf growth 48h inconclusive, Sm TGR block 2µM*, NS1 function inh inconclusive, AMA1 RON2 block 0% and Pf growth 96h -9%.
For CCCCCCCCN1C(=O)[C@H](CC(=O)NCC23CC4CC(CC(C4)C2)C3)C[C@@]2(C(=O)OCC)CCCC=C12 the results were AMA1 RON2 block 2%.
For Cc1nc2c(cc1NC(=O)c1ccccc1)nc(C)n2Cc1ccccc1 the results were Pf growth 48h -19%, Sm TGR block 8%, NS1 function inh 2%, AMA1 RON2 block -10% and Pf growth 96h 12µM*.
`N#CCC(=O)Nc1ccc(C(=O)OCC(=O)C23CC4CC(CC(C4)C2)C3)cc1` gave Pf growth 48h 13µM*, Sm TGR block 3%, AMA1 RON2 block 0% and Pf growth 96h inconclusive.
Screening CCOCCN1CCN(c2c(CC)c(C)nc3cc(-c4cc(OC)cc(OC)c4)nn23)CC1 returned Pf growth 48h 1.5µM*, Sm TGR block 7%, NS1 function inh -26%, AMA1 RON2 block 0% and Pf growth 96h 9%.
For COc1ccc(/C=C2/C(=O)NC(=O)N(C3CCCCC3)C2=O)cc1CSc1ccccn1 the results were Pf growth 48h -6%, Sm TGR block 35µM*, NS1 function inh 2% and Pf growth 96h 0%.
`O=C(CCc1ccc(S(=O)(=O)N2CCOCC2)cc1)N/N=C/c1cccc(O)c1` gave Pf growth 48h inconclusive, Sm TGR block -7%, NS1 function inh -9%, AMA1 RON2 block 1% and Pf growth 96h 15µM*.
COC(=O)Cc1c(C(=O)OC)nnn1-c1ccc(OC(F)(F)F)cc1 was read as Pf growth 48h 21%, Sm TGR block 4%, AMA1 RON2 block -8% and Pf growth 96h 2%.
For CC1Cc2ccccc2N1C(=O)COC(=O)c1ccc([N+](=O)[O-])o1 (stereo not given) the results were AMA1 RON2 block -9%.
Cc1ccc(NC(=O)COc2ccccc2C#N)cc1S(=O)(=O)N1CCCCCC1 was read as Pf growth 48h inconclusive, Sm TGR block 1%, AMA1 RON2 block 1% and Pf growth 96h 8.3µM*.
CCC(C)NS(=O)(=O)c1ccc(N2CCCCS2(=O)=O)cc1 (stereo not given) was read as Sm TGR block 2%.
For CC(=O)N(C1=C(N)C(=O)c2ccccc2C1=O)C(C)C the results were Pf growth 48h 13µM*, Sm TGR block 7.1µM*, AMA1 RON2 block -15% and Pf growth 96h 9.3µM*.
NC[C@@H]1O[C@H](C23CC4CC(CC(C4)C2)C3)Cc2c1ccc(O)c2O was read as Pf growth 48h 9.3µM*, Sm TGR block 7.9µM*, NS1 function inh 6%, AMA1 RON2 block 2% and Pf growth 96h 5.9µM*.
Screening O=C(c1ccc(Cl)cc1Cl)N1CCC(C(=O)N2CCOCC2)CC1 returned Pf growth 48h 19%, Sm TGR block 1%, NS1 function inh 13%, AMA1 RON2 block -2% and Pf growth 96h -2%.
O=S(=O)(NC1c2cccc3cccc(c23)C1N1CCN(CCO)CC1)c1ccccc1 (stereo not given) was read as Pf growth 48h 15µM*, Sm TGR block -3%, NS1 function inh 0%, AMA1 RON2 block -8% and Pf growth 96h -24%.
Screening CCOc1ccc(S(=O)(=O)N2CCC(N3CCN(Cc4ccc(C)cc4)C(=O)C3=O)CC2)cc1 returned Sm TGR block 0%.
CCN(CC)CCC(=O)N1c2ccccc2Sc2ccc(Cl)cc21 was read as Pf growth 48h inconclusive, Sm TGR block -6%, AMA1 RON2 block -7% and Pf growth 96h 1.7µM*.
For N#Cc1c(F)cccc1NCCCn1ccnc1 the results were AMA1 RON2 block -10%.

Screening results as filed in PubChem BioAssay.
